This note sets out measurements from PubChem BioAssay.

The nature of the first assay: COS7 lysate on small-molecule microarray, probe aHis, 635 nm (AID 1123).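 Note: z-score combines 667nm fluorescence intensity with signal-to-noise per printed compound spot.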 Particulars: COS7 cell lysate, fluorescence, higher = more signal.
`COCCOC(=O)N1C(=O)[C@@]2(c3cc(C#CCCO)ccc31)[C@H](C(=O)N1CCc3cc(OC)c(OC)cc3C1)[C@H]1C(=O)O[C@H](c3ccccc3)[C@H](c3ccccc3)N1[C@@H]2c1ccccc1OCCO` yielded a composite z-score of 1.2. Still for that read-out and setting: the figure for `C=CCOC(=O)[C@@H]1[C@H]2C(=O)O[C@H](c3ccccc3)[C@H](c3ccccc3)N2[C@H](c2ccc(OCCOC(=O)[C@H]3C[C@H]4C(=O)NCC(=O)N4[C@H]3c3ccc(O)cc3)cc2)[C@@]12C(=O)Nc1ccc(I)cc12` is 1.94; for `C=CCC(OC(C)=O)[C@@H]1[C@@H](N(Cc2cc3ccccc3o2)C(=O)Cc2ccc(OC)cc2)c2cc(OCCCO)ccc2N1C(=O)Cc1ccc2ccccc2c1` (some centres undefined) it is 0.491. Take `C[C@H]1C2[C@H](Cc3ccccc3)NC(=O)[C@]23C(=O)NCC(=O)N2CCC[C@H]2C(=O)NC/C=C\C/C=C/C3[C@@H]2O[C@]12C` (some centres undefined): the composite z-score is -0.981. `COC(=O)C1=CC(CCCO)=CC(C2CC2)N(Cc2cccc(OC(F)(F)F)c2)C=C1C(=O)OC` (centres undefined) showed a composite z-score of 2.23.

On to `CCCCC(O)C1C=CC2C(=O)NC(=O)C2N1Nc1ccccn1` (centres undefined), for which the composite z-score is -0.234. On the same count and under the same terms, as for `CCCCC(=C=CC[C@H](O)c1ccc(OCCO)cc1)C[C@H](O)c1ccccn1`, the figure is 1.04; as for `CC(C)CNC(=O)[C@@H]1c2ccccc2C(=O)N(CC23CC4CC(CC(C4)C2)C3)[C@H]1c1ccc(CO)cc1`, 1.74. The same measure, in the same setting: the figure for `CCN(CC)c1ccc(N2CC=CC34O[C@@H]5C=CCOC(=O)[C@@H]5[C@H]3C(=O)N(CCCO)[C@@H]4C2=O)cc1` (some centres undefined) is 1.4.

The next assay in a line: compound binding in COS7 lysate, probe aLAP1, primary screen, cell lysate, small-molecule microarray (AID 1124).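 Note: lysate comes from COS7 cells expressing LAP1 and is applied at 0.3 µg/mL; score merges spot fluorescence near 667 nm with signal-to-noise over triplicate slides.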 Particulars: probe aLAP1, fluorescence, higher = more signal.
As for `C=CCNC(=O)[C@H]1[C@@H]2C(=O)O[C@@H](c3ccccc3)[C@@H](c3ccccc3)N2[C@@H](c2ccc(O)cc2)[C@]12C(=O)Nc1ccc(C#CC3=CCCCC3)cc12`, the composite z-score was found to be 0.573.

In turn, `COC(=O)[C@@]1(Cc2ccccc2)[C@H]2c3cc(C(=O)N4CCCC4)n(Cc4ccc(C(F)(F)F)nc4)c3C[C@H]2CN1C(=O)c1ccccc1` returned a composite z-score of 0.232. The compound `O=C1OCCC/C=C\[C@H]2OC34C=CCN(Cc5ccccc5)C(=O)[C@H]3N(CCCCCO)C(=O)[C@@H]4C12` (some centres undefined) returned a composite z-score of 1.65. The same measure, in the same setting: the figure for `CN(C)CCCNC(=O)[C@@]1(Cc2ccccc2I)c2ccccc2C(=O)N(Cc2ccccc2)[C@H]1c1ccc(CO)cc1` is 1.41.

Consider `COC(=O)c1c(CC[C@@H](CO)NC(=O)N[C@@H](Cc2ccccc2)Cn2cc(-c3cncn3C)nn2)oc(C(C)=O)c1C(=O)OC`, for which the composite z-score amounted to 0.512. `CC(c1ccccc1)C(O)C1C=CC2C(=O)N(c3ccccc3)C(=O)C2N1Nc1ccc(C#N)cc1` (centres undefined): the composite z-score is 0.359. Same read-out and setting: the figure for `CC(=O)c1ccc(C(O)C2C=CC3C(=O)N(C)C(=O)C3N2NC(=O)OC(C)(C)C)cc1` (centres undefined) is 0.366. Turning to `C=CCC(OC(C)=O)[C@@H]1[C@@H](N(Cc2ccc(-c3ccccc3)cc2)C(=O)c2cccc3ccccc23)c2cc(OCCCO)ccc2N1C(=O)c1ccc2ccccc2c1` (some centres undefined), the composite z-score amounted to 0.0105.

In the case of `COC(=O)[C@@H]1N=C(c2ccc(OCCCO)cc2)O[C@@H]1c1ccccc1CN=[N+]=[N-]`, the composite z-score was -0.0169. With `CCOC(=O)C1=CC[C@@H](c2ccccc2)N(S(=O)(=O)c2ccc(C)cc2)[C@H]1C#N`, the composite z-score was determined as 0.254. Same read-out and setting: as for `CC#CCO[Si](C#CCCCCCC)(C(C)C)C(C)C`, the figure is -0.529; as for `C=CCC(OC(C)=O)[C@@H]1[C@@H](N(Cc2ccc(-c3ccccc3)cc2)C(=O)c2ccc(C)cc2)c2cc(OCCCO)ccc2N1C(=O)c1ccc2ccccc2c1` (some centres undefined), -0.031; as for `COc1ccc(C(O)C2C=CC3C(=O)N(C)C(=O)C3N2Nc2ccc([N+](=O)[O-])cc2[N+](=O)[O-])cc1OCc1ccccc1` (centres undefined), 0.53.

The compound `CN1C(=O)C2C=CC(C(O)c3ccc(-c4ccccc4)s3)N(Nc3ccccc3)C2C1=O` (centres undefined) showed a composite z-score of 0.32. Same read-out and setting: the figure for `N#Cc1ccc(C(O)C2C=CC3C(=O)NC(=O)C3N2Nc2ccccn2)cc1` (centres undefined) is 0.711; for `CCCC=C(CCC)[C@@H](NC(=O)c1ccco1)c1ccc(C(=O)OC)cc1` it is 0.0767. On the same count and under the same terms, the figure for `COc1ccc([Si](C)(C)[C@@H]2[C@@H](CC(=O)N(CCO)Cc3ccccc3)O[C@]3(C(=O)N(Cc4ccc(N5CCC5=O)cc4)c4ccccc43)[C@H]2C)cc1` is -0.161; for `Cc1ccc(F)cc1S(=O)(=O)N[C@@H]1CCN(Cc2ccc3[nH]ccc3c2)C1` it is -0.126. The same measure, in the same setting: the figure for `C=C(/C(=C/C[C@H](OC(=O)c1ccncc1)c1ccccc1OCCO)c1cc(C(=O)OC)ccc1OC)C(C)C` is -0.0576. `CCOC(=O)C1=CC[C@@H](c2ccc(F)cc2)N(S(=O)(=O)c2ccc(C)cc2)[C@H]1c1ccc([N+](=O)[O-])cc1`: the composite z-score was -0.0775. On the same count and under the same terms, as for `C=CC[C@@]1(C(=O)N(C)C)N=C(c2ccc(OCCCO)cc2)O[C@@H]1c1ccccc1`, the figure is 1.01; as for `CC(C)C(=C=CC[C@@H](O)c1cccc(OCCO)c1)CCO`, 0.0157; as for `[N-]=[N+]=NCc1ccccc1C[C@]1(C(=O)N2CCOCC2)N=C(c2ccc(OCCCO)cc2)O[C@H]1c1ccccc1CN=[N+]=[N-]`, 0.853. Take `COc1ccc(NN2C(C(O)c3cc(C(F)(F)F)cc(C(F)(F)F)c3)C=CC3C(=O)N(C4CCCCC4)C(=O)C32)cc1` (centres undefined): the composite z-score stood at 0.219. Take `CC=CC(O)C1C=CC2C(=O)N(C)C(=O)C2N1NC(=O)OC(C)(C)C` (centres undefined): the composite z-score was found to be 0.826. On the same count and under the same terms, as for `[N-]=[N+]=NCc1ccccc1[C@@H]1OC(c2ccc(OCCCO)cc2)=N[C@]1(Cc1ccccc1)C(=O)NCc1ccccc1`, the figure is 0.388; as for `COCCOC(=O)N1C(=O)[C@@]2(c3cc(C#CCCO)ccc31)[C@H](C(=O)N1CCc3cc(OC)c(OC)cc3C1)[C@H]1C(=O)O[C@H](c3ccccc3)[C@H](c3ccccc3)N1[C@@H]2c1ccccc1OCCO`, 1.01; as for `C=CCOC(=O)[C@@H]1[C@H]2C(=O)O[C@H](c3ccccc3)[C@H](c3ccccc3)N2[C@H](c2ccc(OCCOC(=O)[C@H]3C[C@H]4C(=O)NCC(=O)N4[C@H]3c3ccc(O)cc3)cc2)[C@@]12C(=O)Nc1ccc(I)cc12`, -0.159. Same read-out and setting: as for `C=CCC(OC(C)=O)[C@@H]1[C@@H](N(Cc2cc3ccccc3o2)C(=O)Cc2ccc(OC)cc2)c2cc(OCCCO)ccc2N1C(=O)Cc1ccc2ccccc2c1` (some centres undefined), the figure is -0.185; as for `C[C@H]1C2[C@H](Cc3ccccc3)NC(=O)[C@]23C(=O)NCC(=O)N2CCC[C@H]2C(=O)NC/C=C\C/C=C/C3[C@@H]2O[C@]12C` (some centres undefined), -0.632. `COC(=O)C1=CC(CCCO)=CC(C2CC2)N(Cc2cccc(OC(F)(F)F)c2)C=C1C(=O)OC` (centres undefined) had a composite z-score of 0.637. Still for that read-out and setting: as for `CCCCC(O)C1C=CC2C(=O)NC(=O)C2N1Nc1ccccn1` (centres undefined), the figure is 0.386; as for `CCCCC(=C=CC[C@H](O)c1ccc(OCCO)cc1)C[C@H](O)c1ccccn1`, 0.967; as for `CC(C)CNC(=O)[C@@H]1c2ccccc2C(=O)N(CC23CC4CC(CC(C4)C2)C3)[C@H]1c1ccc(CO)cc1`, 0.0747.

With `CCN(CC)c1ccc(N2CC=CC34O[C@@H]5C=CCOC(=O)[C@@H]5[C@H]3C(=O)N(CCCO)[C@@H]4C2=O)cc1` (some centres undefined), the composite z-score was -0.39.
